Source: PubChem (National Center for Advancing Translational Sciences (NCATS))
A selection: hits, their analogues and other compounds. The true share with any hit is near 7.6%.
p53 reactivator – mutant p53 re-activation in reporter cells | H1299 p53-A138V BP100-luciferase reporter, luminescence, 24 h | Potency, µM (series often up to 92.2 µM), actives largely listed as activators | 320,000 tested, 0.063% active | AID 504706; further: nearly all actives have a fitted effect of over 45% in size
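H1299 (p53-null), stable ts p53-A138V + BP100-Luc; 1000 cells/well, Opti-MEM/10% FBS; cpd 4 pt, 1:5; 24 h, 37 deg C, 5% CO2; detection reagent 10 min RT; luminescence.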
BRCA1 expr act – activators of BRCA1 expression; MCF7-BRCA1-FFLuc reporter, luminescence, 48 h; response scale: scaled: vehicle 0%, 10 µM genistein 100%; Potency, µM (titrated, usually from 46.1 µM), most hits filed as activators; AID 624202; 380,000 tested, 1.1% active; further: nearly all actives have a fitted effect of over 80% in size
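MCF7-BRCA1-FFLuc cells, 2000/well in phenol-red-free MEM, attached 2 h then treated 48 h at 37 C. Luciferase luminescence read 15 min after reagent; normalized to genistein maximum activation (10microM) and DMSO, concentration-response fitted.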
Giardia kill – Giardia lamblia killing; Giardia lamblia trophozoite viability; activity change, % at 7.66 µM, hits read low; 340,000 tested, 0.15% active; AID 540267; in the data active means activity change below about -80%; inconclusive means between about -30% and that limit;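 further: parasites exposed to compound for two days anaerobically before the ATP read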
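Trophozoite viability was measured as ATP-dependent luminescence, read 15-30 min after reagent addition. Before that, parasites at 100 cells/well were exposed to compounds for 48 h, anaerobically, at 37 deg C.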
RORg inh – blocks mouse ROR gamma transcriptional activity; P51450; Drosophila S2 Gal4-RORgamma UAS-luciferase reporter, 20 h; Potency, µM (doses to about 53.6 µM), usual class: inhibitors; 310,000 tested, 5.4% active; AID 2551; further: nearly all actives have a fitted effect of over 60% in size
Target sequence (P51450 whole entry, looked up, the tested form may be a part): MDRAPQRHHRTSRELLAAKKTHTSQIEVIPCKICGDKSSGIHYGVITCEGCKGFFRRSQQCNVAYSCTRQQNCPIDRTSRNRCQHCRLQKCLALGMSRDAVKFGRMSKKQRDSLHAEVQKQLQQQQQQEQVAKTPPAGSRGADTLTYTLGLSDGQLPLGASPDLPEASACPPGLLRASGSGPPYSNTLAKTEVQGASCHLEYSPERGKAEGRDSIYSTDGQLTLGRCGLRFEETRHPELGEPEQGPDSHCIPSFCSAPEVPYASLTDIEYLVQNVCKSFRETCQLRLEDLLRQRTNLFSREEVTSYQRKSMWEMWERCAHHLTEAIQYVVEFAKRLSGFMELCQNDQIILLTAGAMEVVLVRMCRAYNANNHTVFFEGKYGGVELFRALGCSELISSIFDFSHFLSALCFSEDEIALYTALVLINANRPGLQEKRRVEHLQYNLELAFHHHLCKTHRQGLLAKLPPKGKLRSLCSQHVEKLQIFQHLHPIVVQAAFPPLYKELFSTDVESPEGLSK
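A Gal4/UAS one-hybrid system in insect cells: metallothionein-promoter Gal4–ROR gamma fusion plus Photinus luciferase reporter. Copper sulfate 700 uM final, 20 hr ambient incubation, luminescent detection after 10 min with reagent.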
ELG1 repair inh – blocks ELG1-dependent DNA repair in HEK293T cells | 330,000 tested, 2.3% active | Potency, µM (titrated, usually from 46.1 µM), hits mostly inhibitors | HEK293T ELG1-luciferase reporter, luminescence, 16 h; DNA damage induced by 5-fluorouridine; further: nearly all actives have a fitted effect of over 55% in size
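HEK293T cells expressing luciferase-tagged ELG1 (2,000/well) received 5-Fluorouridine plus compound or DMSO for 16 hr at 37 °C. Luciferase was read by ONE-Glo luminescence after 30 min at room temperature.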
VP16 counter – inhibits Gal4-VP16 luciferase reporter, ROR gamma counter-screen; Drosophila S2 Gal4-VP16 UAS-luciferase, luminescence, 20 h; Potency, µM (series often up to 53.6 µM), most hits filed as inhibitors; 310,000 tested, 3.5% active; AID 2546;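 further: Gal4-VP16 expression switched on by copper sulfate through the metallothionein promoter; nearly all actives have a fitted effect of over 50% in size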
Numbers stand for hits; [ ] = another dose, or the depositor's remark. Unless noted, the call rests on the fitted dose curve; in most records, active means well fitted curve in the direction sought with a large enough effect; inconclusive means small, poorly fitted or top-dose-only effect, or another doubt; inactive means no such curve, though single readings can be large; an effect the other way counts as inactive or inconclusive.

Cc1csc(=O)n1CC(=O)OCC(=O)c1c(N)n(CC(C)C)c(=O)n(C)c1=O was read as p53 reactivator inactive, BRCA1 expr act inactive, Giardia kill inactive and ELG1 repair inh inconclusive.
`N#CC1=C(N)Oc2cc(N)ccc2C1c1cccc(F)c1` (stereo not given) gave p53 reactivator inactive, BRCA1 expr act inactive, Giardia kill inactive, RORg inh inactive, ELG1 repair inh 2.9µM and VP16 counter inactive.
COc1ccc(N(CC(=O)Nc2cccc(N(C)S(C)(=O)=O)c2)S(=O)(=O)c2ccccc2)cc1Cl was read as p53 reactivator inactive, BRCA1 expr act inactive, Giardia kill inactive, RORg inh inactive, ELG1 repair inh 8.2µM and VP16 counter inactive.
For O=C(NC(=S)NCc1ccccc1)c1ccc(Br)o1 the results were p53 reactivator inactive, RORg inh inconclusive, ELG1 repair inh inactive and VP16 counter 13µM.
Screening CCOC(=O)c1cccc(S(=O)(=O)N(CCO)Cc2cc3cc(OC)ccc3[nH]c2=O)c1 returned p53 reactivator inactive, BRCA1 expr act inactive, Giardia kill inactive, RORg inh inactive, ELG1 repair inh inconclusive and VP16 counter inactive.
Screening CCCCOC(=O)c1ccc(NC(=S)NC(=O)c2ccco2)cc1 returned p53 reactivator inactive, BRCA1 expr act inactive, Giardia kill inactive, RORg inh 11µM, ELG1 repair inh inactive and VP16 counter inconclusive.
`CC(C)c1ccc(NC(=S)NCc2cccs2)cc1` gave p53 reactivator inconclusive, BRCA1 expr act inactive, Giardia kill inactive, RORg inh 16µM, ELG1 repair inh inconclusive and VP16 counter inconclusive.
Cc1ccc(NCC(=O)N/N=C\c2ccc([N+](=O)[O-])o2)cc1 was read as p53 reactivator inactive, BRCA1 expr act inactive, Giardia kill -106.1, RORg inh inconclusive, ELG1 repair inh inconclusive and VP16 counter inconclusive.
Screening C=CCNc1nnc(SC2CC(=O)N(c3ccc(OC)cc3)C2=O)s1 (stereo not given) returned p53 reactivator inactive, BRCA1 expr act inactive, Giardia kill inactive, RORg inh 4.47µM, ELG1 repair inh inactive and VP16 counter 12.6µM.
Screening O=C(c1cccc(-c2ccccc2F)c1)N1CC[C@@H](N2CCC(O)CC2)[C@H](O)C1 returned p53 reactivator inactive, BRCA1 expr act inactive, Giardia kill inactive, RORg inh inactive, ELG1 repair inh inactive and VP16 counter inactive.
Screening COc1ccc(N=C(NN)c2ccc3ccccc3n2)cc1 returned p53 reactivator inactive, BRCA1 expr act inactive, Giardia kill inactive, RORg inh 10µM, ELG1 repair inh inconclusive and VP16 counter inconclusive.
For CNC(=S)NCCc1c[nH]c2ccc(OC)cc12 the results were p53 reactivator inactive, BRCA1 expr act inactive, Giardia kill inactive, RORg inh inactive, ELG1 repair inh inactive and VP16 counter inactive[10 µM].
`CCc1ccc2c(c1)c(N=NC1=NC(=O)CS1)c(O)n2CC` gave p53 reactivator inactive, BRCA1 expr act inactive, Giardia kill inactive, RORg inh 11µM, ELG1 repair inh inactive and VP16 counter inconclusive.
`O=C(NC(=S)Nc1ccccc1Cl)C1CC1` gave p53 reactivator inconclusive, BRCA1 expr act inactive, Giardia kill inactive, RORg inh inconclusive, ELG1 repair inh inconclusive and VP16 counter 11.2µM.
Screening COC(=O)CN1C(=O)S/C(=C/c2cc(C)n(C)c2C)C1=O returned p53 reactivator inactive, BRCA1 expr act 13µM, Giardia kill inactive, RORg inh inactive, ELG1 repair inh inconclusive and VP16 counter inactive.
For COC(=O)c1ccc(C(NC(=O)OCc2ccccc2)/C(C)=C/[C@@H](C)C(=O)NC2CCCCC2)cc1 (stereo not given in full) the results were RORg inh inconclusive and VP16 counter inactive.
Screening CN(N)c1nc(C(F)(F)F)nc2ccccc12 returned p53 reactivator inactive, BRCA1 expr act inactive, Giardia kill inactive, RORg inh inactive, ELG1 repair inh inactive and VP16 counter inactive.
`COc1ccc(OC)c(NC(=O)/C=C/c2ccccc2[N+](=O)[O-])c1` gave p53 reactivator inactive, BRCA1 expr act inactive, Giardia kill inactive, RORg inh inconclusive, ELG1 repair inh inactive and VP16 counter inactive.
`O=C(COC(=O)c1cnccn1)Nc1ccc(Cl)cc1` gave p53 reactivator inactive, BRCA1 expr act inactive, Giardia kill inactive, RORg inh inactive, ELG1 repair inh inactive and VP16 counter inactive.
Screening CSc1ccc(CN2CCN(C(=O)c3ccncc3)CC2)cc1 returned p53 reactivator inactive, BRCA1 expr act inactive, Giardia kill inactive, RORg inh inactive, ELG1 repair inh inconclusive and VP16 counter inactive.
CCCCCC(=O)N(Cc1ccccc1)c1c(N)n(CCOC)c(=O)[nH]c1=O was read as BRCA1 expr act inactive and Giardia kill inactive.
Screening O=C(N/N=C/c1ccc(Br)s1)c1ccc([N+](=O)[O-])cc1 returned p53 reactivator inactive, BRCA1 expr act inactive, Giardia kill inactive, RORg inh 0.45µM, ELG1 repair inh 5.8µM and VP16 counter 0.63µM.
COc1cc(-c2nnc(SCc3cc(=O)oc4cc(C)ccc34)o2)cc(OC)c1OC was read as p53 reactivator inactive, BRCA1 expr act inactive, Giardia kill inactive, RORg inh inactive, ELG1 repair inh 12µM and VP16 counter inactive.
For COc1ccccc1C(=O)Nc1nsc(-c2ccccc2)n1 the results were p53 reactivator inconclusive, BRCA1 expr act inconclusive, Giardia kill inactive, RORg inh inactive, ELG1 repair inh inconclusive and VP16 counter inactive.
Screening CCOc1ccc(/C=C2/Sc3ccc(C(=O)NCC4CCCO4)cc3N(C)C2=O)cc1OC (stereo not given) returned p53 reactivator inactive, BRCA1 expr act inactive, Giardia kill inactive, RORg inh inactive, ELG1 repair inh 18.3µM and VP16 counter inactive.
CN1CCN(C2=CC(=O)OC23CCCCC3)CC1 was read as p53 reactivator inactive, BRCA1 expr act inactive, Giardia kill inactive, RORg inh inactive, ELG1 repair inh inactive and VP16 counter inactive.
O=C(CN1CCN(C(=O)c2ccc(-c3nc4ccccc4s3)o2)CC1)Nc1cccc(F)c1 was read as BRCA1 expr act inactive.
`CCC(C)c1ccc(OCc2ccc(C(=O)O)o2)cc1` (stereo not given) gave p53 reactivator inactive, BRCA1 expr act inconclusive, Giardia kill inactive, RORg inh 14.1µM, ELG1 repair inh inconclusive and VP16 counter inconclusive.
Screening O=C(CCCn1c(=O)[nH]c2ccccc2c1=O)N1CCN(c2ccccn2)CC1 returned p53 reactivator inactive, BRCA1 expr act inactive, Giardia kill inactive, RORg inh inactive, ELG1 repair inh inactive and VP16 counter inactive.
For CCCn1c(=S)[nH]c2cc(C(=O)N3CCN(C)CC3)ccc2c1=O the results were BRCA1 expr act inactive.
